# Measurements: PubChem BioAssay (NCATS)
# Inconclusive results are not listed. Entries that show only a call come without a potency. Activity calls are given as the source filed them. Unless noted, the call rests on the fitted dose curve. Bridge positions count the residues as written; N and C are the ends. Square brackets hold non-standard residues; d marks the D form. Peptide text beside a SMILES is read from it. * marks the point of attachment. ξ: configuration not given here. Octanoyl(6-Me) = CCC(C)CCCCC(=O)*; ξThr(3R) = C[C@@H](O)C(N)C(=O)O; dDab = NCC[C@@H](N)C(=O)O; Dab = NCC[C@H](N)C(=O)O
# Columns and labels:
# [1] = Validation screen for inhibitors of Lassa infection (AID 463096)
# [2] = Inducers of the Endoplasmic Reticulum Stress Response (ERSR) in human glioma: Validation (AID 504836; active means well fitted curve in the direction sought with a large enough effect; an effect the other way counts as inactive or inconclusive)
# Procedure, shortened: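 Stably transfected U87-MG human glioma cells carrying a GRP78-based luminescent sensor were seeded at 1000 cells/well, pin-dosed with compounds and incubated 16 h. Luciferase reagent was then added, and end-point luminescence was read after 10 min at room temperature.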
# [3] = qHTS for Inhibitors of the Functional Ribonucleoprotein Complex (vRNP) of Lassa (LASV) Arenavirus: LASV Primary Screen - GLuc reporter signal (AID 1347082; calls by dose curve; tested in HEK293 reporter line; further: nearly all actives have a fitted effect of over 60% in size)
# [4] = qHTS for Inhibitors of the Functional Ribonucleoprotein Complex (vRNP) of Lassa (LASV) Arenavirus: Viability assay - alamar blue signal for LASV Primary Screen (AID 1347083; calls by dose curve; tested in HEK293 reporter line; further: nearly all actives have a fitted effect of over 80% in size; further: potency means the concentration at half of the fitted maximal effect)
# [5] = qHTS for Inhibitors of the Functional Ribonucleoprotein Complex (vRNP) of Lymphocytic Choriomeningitis Arenaviruses (LCMV): Viability assay - alamar blue signal for LCMV Primary Screen (AID 1347085; calls by dose curve; tested in HEK293 reporter line; further: nearly all actives have a fitted effect of over 80% in size; further: potency means the concentration at half of the fitted maximal effect)
# [6] = target: Nucleoprotein (Lymphocytic choriomeningitis virus (strain Armstrong)) (UniProt P09992); assay: qHTS for Inhibitors of the Functional Ribonucleoprotein Complex (vRNP) of Lymphocytic Choriomeningitis Arenaviruses (LCMV): LCMV Primary Screen - GLuc reporter signal (AID 1347086); further: nearly all actives have a fitted effect of over 70% in size; further: potency means the concentration at half of the fitted maximal effect
# CRL-7250 = normal cell line; assay: qHTS assay to identify novel small-molecules to repurpose for Merkel cell carcinoma treatment (AID 1296009; active means well fitted curve in the direction sought with a large enough effect; an effect the other way counts as inactive or inconclusive; further: nearly all actives have a fitted effect of over 60% in size); conditions: MCC and control cell lines, CellTiter-Glo viability, 72 h; series mostly up to 92 µM
# Procedure, shortened: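 qHTS format: cells treated with library compounds in DMSO across 8 (NPC) or 11 (MIPE) concentrations. Readout after 72 hr at 37 degree celsius was CellTiter-Glo luminescence.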
# [7] = qHTS profiling of the MIPE4 collection as inhibitors of Plasmodium falciparum (DD2) proliferation (AID 743345; call rule not given here); conditions: P. falciparum Dd2 in erythrocytes, SYBR Green DNA, 72 h; at 28.5 µM (top of the series) unless noted
# Procedure, shortened: (§1)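 Erythrocytes infected with P. falciparum (0.3% parasitemia, 2.5% hematocrit) incubated with compounds 72 h at 37 C, 5% CO2. Lysis with saponin/Triton buffer containing SYBR Green I, overnight at room temperature in the dark; DNA fluorescence (485/535 nm) normalised to 0.29 uM artemisinin and DMSO.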
# [8] = Cytotoxicity counterscreen for inhibitors of SARS-CoV-2 cell entry (AID 1645845); further: nearly all actives have a fitted effect of over 50% in size
# Procedure, shortened: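 Expi293F/hACE2 cells seeded overnight; cpd pin-transferred in DMSO, 1 h preincubation, + media, 48 h 37 C 5% CO2; ATPLite 1step luminescence; normalized to cells and no cells.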
# [9] = target: Alpha-galactosidase (Coffea arabica) (UniProt Q42656); assay: Counterscreen for Glucocerebrosidase Inhibitors: qHTS Assay for Coffee Bean alpha-Galactosidase at pH 4.5 (AID 957; active means well fitted curve in the direction sought with a large enough effect; an effect the other way counts as inactive or inconclusive)
# Procedure, shortened: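 Coffee bean enzyme (2 nM) with 80 uM 4-methylumbelliferyl alpha-D-galactopyranoside in 50 mM citric acid, 0.005% Tween-20, pH 4.5, 20 min at room temperature; compounds 0.7 nM–77 uM. Stopped at pH 10, fluorescence 365/440 nm; AC50 from Hill fits.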
# [10] = target: Alpha-galactosidase (Coffea arabica) (UniProt Q42656); assay: Counterscreen for Glucocerebrosidase Inhibitors: qHTS Assay for Coffee Bean alpha-Galactosidase at pH 5.9 (AID 998; active means well fitted curve in the direction sought with a large enough effect; an effect the other way counts as inactive or inconclusive)
# Procedure, shortened: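 Green coffee bean enzyme (2 nM final) was incubated with compounds (0.7 nM–77 uM) and 4-methylumbelliferyl alpha-D-galactopyranoside (80 uM) in citrate buffer pH 5.9, 20 min at room temperature. High-pH stop; fluorescence 365/440 nm; AC50 from Hill fits.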
# [11] = Primary qHTS to identify inhibitors of SARS-CoV-2 cell entry (AID 1645846); conditions: activity change, negative = inhibition: at 57.1 µM (top of the series) unless noted; further: nearly all actives have a fitted effect of over 45% in size; further: potency means the concentration at half of the fitted maximal effect
# Procedure, shortened: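 Using luciferase-reporting pseudoviruses carrying Wuhan-Hu-1 spike, the screen tracks entry into stably ACE2-expressing cells over 48 hr. Activity is expressed relative to spike particles versus particles lacking any fusion protein.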
# [12] = qHTS profiling of the MIPE4 collection as inhibitors of Plasmodium falciparum (3D7) proliferation (AID 743344; call rule not given here); conditions: P. falciparum 3D7 in erythrocytes, SYBR Green DNA fluorescence, 72 h; at 28.5 µM (top of the series) unless noted
# Procedure, shortened: as §1
# [13] = qHTS profiling of the MIPE4 collection as inhibitors of Plasmodium falciparum (DD2) proliferation (Rep 2) (AID 743346; call rule not given here); conditions: P. falciparum Dd2 in erythrocytes, SYBR Green DNA, 72 h; at 28.5 µM (top of the series) unless noted
# Procedure, shortened: as §1
# [14] = qHTS profiling of the MIPE4 collection as inhibitors of Plasmodium falciparum (HB3) proliferation (AID 743347; call rule not given here); conditions: P. falciparum HB3 in erythrocytes, SYBR Green DNA, 72 h; at 28.5 µM (top of the series) unless noted
# Procedure, shortened: as §1
# [15] = Confirmatory qHTS for VERO E6 Cytotoxicity Assay: Counterscreen for SARS-CoV-2 CPE Assay (AID 1508605); further: nearly all actives have a fitted effect of over 60% in size
# [16] = Confirmatory qHTS for activators (rescue) of SARS-CoV-2 Cytopathic Effect (CPE) (AID 1508606); further: potency means the concentration at half of the fitted maximal effect; nearly all actives have a fitted effect of over 70% in size
# Chain of Nucleoprotein (Lymphocytic choriomeningitis virus (strain Armstrong)) (P09992 whole entry, looked up): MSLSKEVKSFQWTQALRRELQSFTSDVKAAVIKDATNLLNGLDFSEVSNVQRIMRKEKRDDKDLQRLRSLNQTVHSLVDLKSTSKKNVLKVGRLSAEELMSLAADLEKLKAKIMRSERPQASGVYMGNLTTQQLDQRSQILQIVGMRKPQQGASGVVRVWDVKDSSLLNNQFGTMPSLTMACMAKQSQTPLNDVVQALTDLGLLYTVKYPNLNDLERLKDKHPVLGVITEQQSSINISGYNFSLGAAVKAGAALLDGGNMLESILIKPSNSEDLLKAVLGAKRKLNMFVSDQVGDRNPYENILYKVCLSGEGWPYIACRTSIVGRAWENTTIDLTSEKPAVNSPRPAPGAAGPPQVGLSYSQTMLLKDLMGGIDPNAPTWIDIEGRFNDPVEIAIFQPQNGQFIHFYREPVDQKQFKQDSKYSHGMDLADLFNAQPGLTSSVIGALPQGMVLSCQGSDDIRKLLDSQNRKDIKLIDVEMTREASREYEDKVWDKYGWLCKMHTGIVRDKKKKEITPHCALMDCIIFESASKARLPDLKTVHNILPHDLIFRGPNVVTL
# Chain of Alpha-galactosidase (Coffea arabica) (Q42656 whole entry, looked up): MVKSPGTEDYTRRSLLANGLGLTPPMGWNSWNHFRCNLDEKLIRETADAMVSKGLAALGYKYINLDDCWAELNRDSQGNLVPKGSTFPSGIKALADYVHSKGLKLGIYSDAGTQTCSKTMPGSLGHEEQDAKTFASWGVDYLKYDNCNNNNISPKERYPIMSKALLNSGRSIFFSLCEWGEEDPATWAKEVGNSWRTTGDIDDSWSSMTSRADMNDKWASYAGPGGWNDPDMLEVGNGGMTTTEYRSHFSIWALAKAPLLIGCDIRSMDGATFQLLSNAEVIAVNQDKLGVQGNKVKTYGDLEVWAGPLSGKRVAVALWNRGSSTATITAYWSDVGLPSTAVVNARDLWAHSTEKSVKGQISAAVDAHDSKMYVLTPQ
smiles,measurement,setting,value
CCN1CCCC1CNC(=O)c1cc(S(N)(=O)=O)ccc1OC (centres undefined),Potency,[1],inactive
same,outcome,[2],inactive
same,Potency,[3],inactive
same,Potency,[4],inactive
same,Potency,[5],inactive
same,Potency,[6],inactive
same,Potency,CRL-7250,inactive
Cc1ccc(O)c(C(CCN(C(C)C)C(C)C)c2ccccc2)c1 (centres undefined),"parasite growth remaining, % of DMSO control (lower = more inhibition)",[7],32%
same,Potency,[3],inactive
same,Potency,[4],inactive
same,Potency,[5],inactive
same,Potency,[6],inactive
same,Potency,[8],inactive
same,Potency,CRL-7250,inactive
O=[N+]([O-])c1ccc(-c2nc(-c3ccc(F)cc3)c(-c3ccncc3)[nH]2)cc1,outcome,[9],inactive
same,outcome,[10],inactive
same,Potency,[1],inactive
same,outcome,[2],inactive
same,Potency,[3],inactive
same,Potency,[4],inactive
same,Potency,[5],inactive
same,Potency,[6],inactive
same,Potency,CRL-7250,inactive
Cc1ccc(CN2CCNCC2)cc1NC(=O)CNc1ccc(F)c(F)c1,Potency,[3],inactive
same,Potency,[4],inactive
same,Potency,[5],inactive
same,Potency,[6],inactive
same,Potency,[8],inactive
same,Potency,[11],inactive
same,Potency,CRL-7250,inactive
Cc1c(NC(=O)c2ccc(C(C)(C)C)cc2)cccc1-c1cn(C)c(=O)c(Nc2ccc(C(=O)N3CCOCC3)cc2)n1,Potency,[3],inactive
same,Potency,[4],inactive
same,Potency,[6],inactive
same,Potency,[11],inactive
same,Potency,CRL-7250,inactive
Nc1ncnc2c1c(-c1cccc(OCc3ccccc3)c1)cn2C1CC(CN2CCC2)C1 (centres undefined),Potency,[3],inactive
same,Potency,[4],inactive
same,Potency,[6],inactive
same,Potency,[8],inactive
same,Potency,CRL-7250,inactive
CN(CC(=O)N(Cc1ccc(C2CCCCC2)cc1)c1ccc(C(=O)O)c(O)c1)S(=O)(=O)c1c(F)c(F)c(F)c(F)c1F,Potency,[3],inactive
same,Potency,[4],27.3 µM (active)
same,Potency,[6],inactive
same,Potency,[8],inactive
same,Potency,CRL-7250,inactive
CCOC1OC(=O)C[C@H]1NC(=O)[C@@H]1CCCN1C(=O)[C@@H](NC(=O)c1ccc(N)c(Cl)c1)C(C)(C)C (some centres undefined),"parasite growth, % of DMSO control",[12],265%
same,"parasite growth, % of control (lower = inhibition)",[13],67.6%
same,"growth, % of control",[14],216%
same,Potency,[3],inactive
same,Potency,[4],inactive
same,Potency,[5],inactive
same,Potency,CRL-7250,inactive
COc1cccc([C@@H](C)NCCCc2ccccc2Cl)c1,Potency,[3],inactive
same,Potency,[4],inactive
same,Potency,[6],inactive
same,Potency,[15],inactive
same,Potency,[16],10 µM (active)
same,Potency,[8],inactive
same,Potency,[11],22.4 µM (active)
same,Potency,CRL-7250,inactive
COc1cc(F)c(C(C)C)cc1-c1ccc(C(F)(F)F)cc1CN1C(=O)O[C@H](c2cc(C(F)(F)F)cc(C(F)(F)F)c2)[C@@H]1C,Potency,[3],inactive
same,Potency,[4],0.0273 µM (active)
same,Potency,[5],0.0193 µM (active)
same,Potency,[8],inactive
same,"activity change, negative = inhibition",[11],-5.3%
same,Potency,CRL-7250,inactive
CCCCOc1ccc(C(=O)Nc2ccc(F)cc2F)cc1,Potency,[3],inactive
same,Potency,[6],inactive
same,Potency,[11],inactive
same,Potency,CRL-7250,inactive
CCC(C)CCCCC(=O)N[C@@H](CCN)C(=O)NC(C(=O)N[C@H](CCN)C(=O)N[C@@H]1CCNC(=O)C([C@@H](C)O)NC(=O)[C@@H](CCN)NC(=O)[C@@H](CCN)NC(=O)[C@@H](CC(C)C)NC(=O)[C@H](Cc2ccccc2)NC(=O)[C@H](CCN)NC1=O)[C@@H](C)O (stereo partly drawn) ({Octanoyl(6-Me)}-[Dab][ξThr(3R)][dDab][dDab][Dab]F[dL][dDab][dDab][ξThr(3R)]; lactam 4-C),Potency,[3],inactive
same,Potency,[8],inactive
same,Potency,[11],inactive
same,Potency,CRL-7250,inactive
C[C@@H]1CN(Cc2ccc(F)cc2)[C@@H](C)CN1C(=O)c1cc2c(C(=O)C(=O)N(C)C)cn(C)c2cc1Cl,Potency,[3],inactive
same,Potency,[6],30.6 µM (active)
same,Potency,[8],inactive
same,"activity change, negative = inhibition",[11],-24.1%
same,Potency,CRL-7250,inactive
